From PubChem BioAssay
KB-V1 MDR tox = KB-V1 MDR subline cytotoxicity; KB-V1 MDR cells viability, CellTiter-Glo, 72 h; Potency, µM (top dose mostly 46.1 µM), actives largely listed as cytotoxic; 3.4% of 400,000 active; further: potency means the concentration at half of the fitted maximal effect; on the % scale 0 is the no-effect control and ±100 the full control effect; nearly all actives have a fitted effect of over 60% in size
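Potencies derive from concentration-effect curves fitted to normalized luminescence (CellTiter-Glo) of KB-V1 cells treated for 72 h at 37 degrees C in phenol-red-free DMEM containing 10% FBS.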
MCF10A rerep = inducers of DNA re-replication in MCF 10A breast cells; MCF 10A DNA re-replication, Hoechst nuclear intensity, 48 h; Potency, µM (top dose mostly 46.1 µM), for inactives: at the top dose activity, positive = re-replication, usual class: activators; 2.9% of 350,000 active; AID 624296; further: potency means the concentration at half of the fitted maximal effect; % of control where 0% means no effect; nearly all actives have a fitted effect of over 50% in size
SW480 rerep = induces DNA re-replication in SW480 colon adenocarcinoma cells. Potency, µM (titrated, usually from 46.1 µM), without a hit: at the top dose re-replication activation, most hits filed as activators. 1.8% of 340,000 active. SW480 DNA re-replication, Hoechst DNA content imaging, 48 h; further: potency means the concentration at half of the fitted maximal effect; % of control where 0% means no effect; nearly all actives have a fitted effect of over 55% in size
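Per well, 250 cells were exposed to pinned compound for 48 hr. Nuclear DNA was visualised with Hoechst (40 min, 37 C) and total object intensity recorded by fluorescence scanning.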
IL1B secr inh = blocks inflammasome-driven IL-1 beta release; THP-1 LPS/ATP IL-1B secretion, AlphaLISA, 16 h; active compounds read low; activity change, % at 57.5 µM; 4.7% of 360,000 active; in the data active means activity change below about -50%; inconclusive means mostly about -30% to -49%; further: on the % scale 0 is the no-effect control and ±100 the full control effect
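Secreted IL-1B measured by AlphaLISA bead assay after 16 h compound exposure of THP-1 cells; compounds (final up to 57.5 uM) added 1 h before LPS (250 ng/mL) and ATP (1.25 mM) stimulation; lower signal means less secretion.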
KB-3-1 cytotox = KB-3-1 parental cell cytotoxicity; Potency, µM (top dose mostly 46.1 µM), usual class: cytotoxic; KB-3-1 viability, CellTiter-Glo ATP luminescence, 72 h; 1.4% of 400,000 active; further: potency means the concentration at half of the fitted maximal effect; on the % scale 0 is the no-effect control and ±100 the full control effect; nearly all actives have a fitted effect of over 60% in size
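Parental KB-3-1 viability, qHTS format: 72 h compound exposure, 37 °C; CellTiter-Glo; media-only wells and DMSO plates as controls; concentration-effect fits on corrected data.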
An asterisk follows results filed as active; i = inactive; u = inconclusive; x = not tested or not shown; [ ] = another dose, or the depositor's remark. A selection: hits, their analogues and other compounds. The true share with any hit is near 9.9%. Unless noted, the call rests on the fitted dose curve; in most records, active means well fitted curve in the direction sought with a large enough effect; inconclusive means small, poorly fitted or top-dose-only effect, or another doubt; inactive means no such curve, though single readings can be large; an effect the other way counts as inactive or inconclusive.

SMILES	KB-V1 MDR tox	MCF10A rerep	SW480 rerep	IL1B secr inh	KB-3-1 cytotox
COC(=O)c1cc(NC(=O)c2ccc([N+](=O)[O-])cc2)c(=O)oc1C	i	-1%	u	20	i
Cc1ccc(C(=O)c2oc3ccccc3c2NC(=O)c2cc(-c3ccc(Cl)cc3)on2)cc1	i	x	x	x	i
O=C(CC(O)c1ccccc1)Nc1ccccn1 (stereo unspecified)	i	2%	-1%	0	i
O=C(NCCN1CCOCC1)c1ccc2c(c1)N(Cc1ccccc1F)C(=O)CS2	i	5%	0%	3	i
CCn1ncc(C2=NOC(C(=O)NCc3ccc(Cl)cc3)C2)c1C (stereo unspecified)	4.6µM*	u	3.7µM*	55	2.3µM*
CC(C)(C)CC(C)(C)NC(=O)CSCC(=O)Nc1ccc2ccccc2c1	i	0%	-1%	-94*	i
c1ccc(CN2CCN(c3nc(-c4ccccc4)nc4ccccc34)CC2)cc1	i	u	u	u	i
CC1=C(C(=O)N(C(C)C)C(C)C)CC(CC(=O)NC(c2ccccc2)c2ccccc2)C(=O)N1CCCN1CCCC1=O (stereo unspecified)	i	x	x	-10	i
CC1CCCCN1S(=O)(=O)c1cc2c3c(c1)CC(=O)N3CCC2 (stereo unspecified)	i	x	x	x	i
COc1ccc(NC(=O)CN2CCCCCC2)cc1OC	i	2%	-16%	12	i
CC(=O)c1ccc(C2CC(OCCF)=CC(=O)O2)cc1 (stereo unspecified)	i	x	x	18	i
COc1ccccc1C#CC1=CC(=O)C[C@H](c2ccc(F)cc2)C1	i	x	x	-58*	u
COc1ccc2c3c([nH]c2c1)C1CC2C(CC(O)C(OC)C2CO)CN1CC3 (stereo unspecified)	i	-33%	-19%	11	i
COCCN1C=C(C(=O)OC)C(c2ccc(Cl)cc2)C(C(=O)OC)=C1	i	16µM*	9.2µM*	-19	i
Cc1c(NC(=O)[C@@H](NC(=O)c2ccc(Cl)c([N+](=O)[O-])c2)C(C)C)c(=O)n(-c2ccccc2)n1C	i	10%	-1%	-94*	i
CCC(=O)Nc1cccc(C(=O)c2ccccc2)c1	i	-4%	-11%	-1	i
Cc1ccc(CCNC(=O)c2ccc(CSCc3ccc(C)cc3)o2)cc1	i	x	x	x	i
C=CCNC(=O)N1CCC(n2nccc2NC(=O)CCCc2ccccc2)CC1	i	-3%	5%	-2	i
Cn1c(=O)c2cc(NC(=O)CCc3ccc4c(c3)OCO4)ccc2n1Cc1ccc(F)cc1	i	x	x	u	u
COc1ccc(OCc2cc(C(=O)NC3Cc4ccccc4C3)no2)c(Cl)c1	u	u	u	13	4.6µM*
Cc1ccc(Cc2nc3ccccc3[nH]2)cc1	i	-9%	-4%	25	u
CC(=O)N1c2ccc(S(=O)(=O)N3CCC(C(=O)NCc4ccc(C)cc4)CC3)cc2CC1C (stereo unspecified)	i	12%	6%	20	i
O=C(CN(Cc1ccco1)C(=O)c1ccc(F)cc1)Nc1ccccc1Br	i	-2%	-2%	-23	i
Cc1ccc(Sc2nc(-c3ccccc3)nnc2C(F)(F)F)cc1	i	8.2µM*	u	0	i
O=C(Cc1ccc(F)cc1)Nc1cccc2cccnc12	16µM*	13%	3%	-11	i
SMILES	KB-V1 MDR tox	MCF10A rerep	SW480 rerep	IL1B secr inh	KB-3-1 cytotox
CC(C)(C)C(=O)N1CCN(c2ccc(NC(=O)c3ccc4c(c3)OCCO4)cc2)CC1	u	u	-19%	-77*	u
COC1(OC)C(=N/O)/C(=N\O)CCC1O (stereo unspecified)	i	16µM*	13%	16	i
CC(C)(C)C(=O)c1c(N)[nH]c(C(=O)c2ccccc2)c1-c1ccccc1Br	u	x	x	-14	i
Cc1ccc(NC(=O)c2ncn(CC(=O)N[C@H](C)c3cccc4ccccc34)n2)cc1C	i	0%	-10%	11	i
CC1CCN(c2ccccc2NC(=S)NC(=O)c2cccs2)CC1	i	10µM*	-2%[9.22 µM]	48	i
CC(C)OC(=O)/C(=C\c1ccccc1)NC(=O)c1ccccc1	i	6%	-4%	-2	i
